# Source: PubChem BioAssay (NCATS)
# Records with an inconclusive call do not appear. A call without a number means that no potency is given here. Calls of active or inactive are those of the source. The call rests on the fitted dose curve; in most records, active means well fitted cell-killing curve with a large enough effect; inconclusive means small, poorly fitted or top-dose-only effect, or effect the other way; inactive means no such curve, though single readings can be large or run the other way.
# Test: Quantitative High-Throughput drug screen in 47 multiple myeloma cell lines against the NCATS MIPE library collection: Karpas620_DSMZ cell viability assay (AID 1918959); further: nearly all actives have a fitted effect of over 30% in size
# Details: Karpas620 myeloma viability, CellTiter-Glo ATP luminescence, 48 h; series mostly up to 45.8 µM
# Description: PI: Beverly A. Mock Ph.D.
# Laboratory of Cancer Biology and Genetics,
# Center for Cancer Research, National Cancer Institute,
# National Institute of Health, Bethesda, Maryland
# Drug resistance and disease progression are common in multiple myeloma (MM) patients, underscoring the need for new therapeutic combinations. […] We hypothesized that effective combinations would reduce MYC expression and enhance p16 activity. […] These preclinical data identify potentially useful drug combinations for evaluation in drug-resistant MM and reveal potential mechanisms of combined drug sensitivity.
# Described herein is the primary MIPE qHTS used to cherrypick compounds. Validated compounds were then further tested for potential synergistic activiy.
# [1] Peat TJ, Gaikwad SM, Dubois W, Gyabaah-Kessie N, Zhang S, Gorjifard S, Phyo Z, Andres M, Hughitt VK, Simpson RM, Miller MA, Girvin AT, Taylor A, Williams D, D'Antonio N, Zhang Y, Rajagopalan A, Flietner E, Wilson K, Zhang X, Shinn P, Klumpp-Thomas C, McKnight C, Itkin Z, Chen L, Kazandijian D, Zhang J, Michalowski AM, Simmons JK, Keats J, Thomas CJ, Mock BA. Drug combinations identified by high-throughput screening promote cell cycle transition and upregulate Smad pathways in myeloma. Cancer Lett. 2023 Aug 1;568:216284. doi: 10.1016/j.canlet.2023.216284. Epub 2023 Jun 24. PMID: 37356470; PMCID: PMC10408729.
# SEQUENCE No. (e.g., 1, 2, 3, etc.); […] (e.g., Cells, Incubation, Reagent, etc.); VALUE and DESCRIPTION.
# 1; Cells; 5 uL; white, solid bottom 1536-well Greiner assay plate.
# 2; Compounds; 23 nL; Kalypsis pin tool (Wako USA) equipped with a 1536-well pin head to transfer to the assay plates.
# 3; Incubation; 48 hours; 37C incubation.
# 4; Reagent;5uL; CellTiter Glo (Promega).
# 5; Detector; 425V; Luminescence; Viewlux PerkinElmer.
# NOTES (numbers refer to Sequence numbers above)
# 1. The cell-based screening methods employed in this study were like those previously published. Briefly, the corresponding myeloma cell lines were screened in 1,536-well plates with 500 cells, 5-uL per well for inhibition of cell viability (assessed by measuring ATP levels with CellTiterGlo).
# 2. NCATS MIPE 4.0 library of approved and investigational drugs were added using the Kalypsis pin tool. Wells treated with DMSO only for 100% viability and media only wells for 0% viability were used as controls.
# 3. The assay plates were covered and incubated for 48 hours in a 37C, 5% CO2 incubator with controlled humidity.
# 4. After 48 hours, CellTilter-GloTM luminescent substrate mix (Promega) reagent was added to the assay plate and plates we incubated for 5 min at room temperature.
# 5. Signal was measured as median relative luminescence units on a ViewLux (PerkinElmer) multiplate reader.
# [1] Heske CM, Davis MI, Baumgart JT, Wilson K, Gormally MV, Chen L, Zhang X, Ceribelli M, Duveau DY, Guha R, Ferrer M, Arnaldez FI, Ji J, Tran HL, Zhang Y, Mendoza A, Helman LJ, Thomas CJ. Matrix Screen Identifies Synergistic Combination of PARP Inhibitors and Nicotinamide Phosphoribosyltransferase (NAMPT) Inhibitors in Ewing Sarcoma. Clin Cancer Res. 2017 Dec 1;23(23):7301-7311. doi: 10.1158/1078-0432.CCR-17-1121. Epub 2017 Sep 12. PMID: 28899971; PMCID: PMC6636827.
# Potency means the concentration at half of the fitted maximal effect.
row,Structure (SMILES),Potency
1,NS(=O)(=O)c1cc2c(cc1Cl)NCNS2(=O)=O,inactive
2,CCOC(=O)Nc1ccc(NCc2ccc(F)cc2)nc1N,20.9 µM (active)
3,CC(C)NCC(O)COc1ccc(CCOCC2CC2)cc1 (stereo not given),inactive
4,O=c1[nH]cc(F)c(=O)[nH]1,inactive
5,Cn1c(=O)c2[nH]cnc2n(C)c1=O,inactive
6,CC12CC3CC(C)(C1)CC(N)(C3)C2,inactive
7,CN1C2CCC1CC(OC(=O)C(CO)c1ccccc1)C2 (stereo not given),inactive
8,Cc1ccccc1N1C(=O)c2cc(S(N)(=O)=O)c(Cl)cc2NC1C (stereo not given),inactive
9,COc1ccc2[nH]cc(CCNC(C)=O)c2c1,inactive
10,COc1nc(C)nc(Cl)c1NC1=NCCN1,inactive
11,NC(=O)OCC(COC(N)=O)c1ccccc1,inactive
12,NC(CO)C(=O)NNCc1ccc(O)c(O)c1O (stereo not given),inactive
13,Cc1cc(C(C)(C)C)c(O)c(C)c1CC1=NCCN1,inactive
14,CC1(C)O[C@H]2CC(=O)OC[C@]23[C@H]2CC[C@@]4(C)[C@H](c5ccoc5)OC(=O)[C@H]5O[C@]54[C@]2(C)C(=O)C[C@@H]13,inactive
15,CC(C)(C)C(=O)Oc1ccc(S(=O)(=O)Nc2ccccc2C(=O)NCC(=O)O)cc1,inactive
16,CN(C)CCOC(c1ccccc1)c1ccccc1,inactive
17,Cn1ccc2cc3c(cc21)CCN3C(=O)Nc1cccnc1,inactive
18,CS(=O)(=O)CCNCc1ccc(-c2ccc3ncnc(Nc4ccc(OCc5cccc(F)c5)c(Cl)c4)c3c2)o1,18.7 µM (active)
19,CCOC(=O)c1ncn2c1CN(C)C(=O)c1cc(F)ccc1-2,inactive
20,O=C(c1ccc(OCCN2CCCCC2)cc1)c1c(-c2ccc(O)cc2)sc2cc(O)ccc12,26.4 µM (active)

row,Structure (SMILES),Potency
1,O=C1c2c(O)ccc(O)c2C(=O)c2c(NCCNCCO)ccc(NCCNCCO)c21,5.26 µM (active)
2,CS(=O)(=O)Nc1ccc([N+](=O)[O-])cc1Oc1ccccc1,inactive
3,CC(=O)OCC(CCn1cnc2cnc(N)nc21)COC(C)=O,inactive
4,CN(C)CCCN1c2ccccc2CCc2ccc(Cl)cc21,16.6 µM (active)
5,CC(C)C(=O)Nc1ccc([N+](=O)[O-])c(C(F)(F)F)c1,1.05 µM (active)
6,CCC1(C)CC(=O)NC1=O (stereo not given),inactive
7,O=C(Nc1ccc([N+](=O)[O-])cc1Cl)c1cc(Cl)ccc1O,0.935 µM (active)
8,CC[N+](CC)(CC)CCOc1cccc(OCC[N+](CC)(CC)CC)c1OCC[N+](CC)(CC)CC,inactive
9,CN(C)C(=O)C(CCN1CCC(O)(c2ccc(Cl)cc2)CC1)(c1ccccc1)c1ccccc1,inactive
10,CC[C@@]1(O)C(=O)OCc2c1cc1n(c2=O)Cc2cc3c(CN(C)C)c(O)ccc3nc2-1,3.72 µM (active)
11,CC(C)(Oc1ccc(C2CC2(Cl)Cl)cc1)C(=O)O (stereo not given),inactive
12,CN(CCOc1ccc(NS(C)(=O)=O)cc1)CCc1ccc(NS(C)(=O)=O)cc1,inactive
13,C[C@@H]1CC(=O)NN=C1c1ccc(NN=C(C#N)C#N)cc1,inactive
14,CC(C)NCC(O)c1ccc(O)c(O)c1 (stereo not given),14.8 µM (active)
15,COc1cc2c(c(OC)c1OC)-c1ccc(OC)c(=O)cc1[C@@H](NC(C)=O)CC2,inactive
16,Cc1ccc(-c2cc(C(F)(F)F)nn2-c2ccc(S(N)(=O)=O)cc2)cc1,inactive
17,CN1CCN(CCCN2c3ccccc3Sc3ccc(Cl)cc32)CC1,4.18 µM (active)
18,CC(C)Cc1ccc(C(C)C(=O)O)cc1 (stereo not given),inactive
19,Clc1ccc(C(c2ccccc2Cl)C(Cl)Cl)cc1 (stereo not given),inactive
20,CC#C[C@]1(O)CC[C@H]2[C@@H]3CCC4=CC(=O)CCC4=C3[C@@H](c3ccc(N(C)C)cc3)C[C@@]21C,0.662 µM (active)
